Reference: PubChem BioAssay (NCI)
The panel holds about 79,000 compounds, 15% with a hit somewhere; the sample as a whole holds those more often. Unmarked numbers belong to inactive results. Activity calls are given as the source filed them. Cut-off read from the data, not from the text of the source: active = growth inhibition above about 70%; inactive = the rest. *1 amine or outer side, *2 acyl side, *3 side chain or, on linkers, in order; H or OH if unused. Where a SMILES comes first, the peptide text is derived from it. Bridges are numbered along the chain shown (N, C = ends). [ ]: non-standard residue; d: D form. The star is where a group is joined. X16 = CC(C)C(C)C(C(=O)[*:2])N(C)[*:1]; Picolinoyl(3-OH) = O=C(c1ncccc1O)*; NMePhg = CN[CH](C(=O)O)c1ccccc1; Hyp = O=C(O)[CH]1C[CH](O)CN1; Sar = CNCC(=O)O

What was measured:
[1] = NCI Yeast Anticancer Drug Screen. Data for the rad50 strain (AID 155);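 note: 0% = growth of vehicle-only cultures of the same strain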; settings: S. cerevisiae rad50 strain growth inhibition; at 50.0 µM; stronger effect = higher value
Summary of the method: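 A DNA repair-deficient yeast mutant serves as the test organism; compound-induced growth inhibition is calculated against vehicle-treated cells.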

[2] = NCI Yeast Anticancer Drug Screen. Data for the mec2-1 strain (AID 157); settings: S. cerevisiae mec2-1 strain, at 50.0 µM, stronger effect = higher value
Summary of the method: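 Using mec2-1 yeast: add compound, measure growth, express inhibition versus vehicle-treated cultures.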

[3] = NCI Yeast Anticancer Drug Screen. Data for the sgs1 mgt1 strain (AID 161);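 note: 0% = growth of cultures given vehicle only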; settings: S. cerevisiae sgs1 mgt1 strain, at 50.0 µM, stronger effect = higher value
Summary of the method: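 Growth of a repair-deficient yeast mutant was monitored after compound treatment and expressed as inhibition relative to vehicle-treated cultures.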

[4] = NCI Yeast Anticancer Drug Screen. Data for the cln2 rad14 strain (AID 165);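 note: 0% = growth equal to vehicle treated cultures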; settings: S. cerevisiae cln2 rad14 strain, at 50.0 µM, stronger effect = higher value
Summary of the method: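 Yeast strain cln2 rad14, bearing defects in cell cycle control and DNA repair, serves as the test system; values reflect growth inhibition compared with vehicle.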

[5] = NCI Yeast Anticancer Drug Screen. Data for the bub3 strain (AID 167); settings: S. cerevisiae bub3 mutant strain, at 50.0 µM, stronger effect = higher value
Summary of the method: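 Inhibition values come from growth of compound-treated mutant yeast normalised to vehicle-treated controls.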

[6] = NCI Yeast Anticancer Drug Screen. Data for the mlh1 rad18 strain (AID 175); settings: S. cerevisiae mlh1 rad18 strain growth inhibition; at 50.0 µM; stronger effect = higher value
Summary of the method: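 Steps: expose repair-defective yeast to compound; measure growth; express inhibition against vehicle-treated controls.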

Structure (SMILES) | growth inhibition [1] | growth inhibition [2] | growth inhibition [3] | growth inhibition [4] | growth inhibition [5] | growth inhibition [6]
CCCc1ccc(OCC(=O)O)c(OC)c1 | -2.45% | -1.25% | 0.95% | 4.4% | -22.5% | -7.45%
CCN(CC)CC(OC(C)=O)c1ccc2ccc3ccc(O)cc3c2c1 (stereo unspecified) | 15.9% | 7.85% | -7.55% | -5.55% | -3.25% | 19.1%
Cc1cc2nc3n(c2cc1C)C(=O)c1cc2ccccc2cc1-3 | -8.55% | 0.6% | 3.1% | 7.7% | -10.4% | 2.7%
CCCCCCCC(=O)Oc1cccc(C)c1 | -0.9% | -3.3% | -8.6% | -10.3% | -7.35% | 2.2%
O=C(Nc1cccc(O)c1)OC1CCCCC1 | 25.8% | 6.05% | 25.2% | -18.1% | 34% | 24.4%
CNc1nc(SC)nc2[nH]ncc12 | 7.1% | -9.2% | 2.45% | -3.2% | 23% | 2.05%
CCOC(=O)c1[nH]c(Cc2[nH]c(C(=O)OCC)c(CC)c2C)c(C)c1CC | 7.8% | -1.1% | -4.75% | -3.65% | -4.7% | 24.2%
CC1=C(C(=O)Nc2ccccc2C)C(c2ccccc2C)C(C(=O)Nc2ccccc2C)=C(C)N1 | 67.2% | 62.6% | 51.8% | 27.3% | 64.3% | 57.7%
CCOc1ccc(NC(=O)CCCCCCCCC(=O)Nc2ccc(OCC)cc2)cc1 | 6.8% | 3.2% | -11.8% | -1.9% | -4.8% | 19.8%
CCOC(=O)c1cc2cc(Cc3ccc4[nH]c(C(=O)OCC)cc4c3)ccc2[nH]1 | -12.8% | -21.4% | -26.2% | -26.4% | -32.2% | -43.6%
COc1ccc(C2=C(c3ccccc3)C(=O)C(c3ccccc3)=C2c2ccccc2)cc1 | -12.9% | -12.9% | -8.7% | 13.2% | -1.7% | -6.05%
CCNc1ccc(-c2ccc(NCC)cc2)cc1 | 31.6% | -14% | 26% | 3.2% | -1.45% | 36.9%
N#CCc1ccc(Nc2cc(=O)[nH]c(=O)[nH]2)cc1 | -7.5% | 1.5% | 3.65% | -35.1% | -7.5% | -7.55%
CC(C)(CCN(CC(=O)O)CC(=O)O)[N+](=O)[O-] | -16.1% | -3.1% | 3.65% | -69.8% | 6.05% | -21.5%
CCCCCNc1ncnc2c1cnn2C | 7.6% | 0.6% | -1.35% | -12.4% | 22.6% | -0.4%
CC1=NN(c2nc(N)nc(CCl)n2)CC1 | 11.1% | 6.35% | 8.15% | 21.9% | 11.5% | -29.2%
c1ccc(-c2cccc(-c3ccccc3)n2)cc1 | 20.5% | 33.9% | -1.4% | -10.8% | -24.3% | 28.7%
CC(C)CC1NC(=O)C(NC(=O)c2ncccc2O)C(C)OC(=O)C(c2ccccc2)N(C)C(=O)C(C)NC(=O)C(C(C)C(C)C)N(C)C(=O)CN(C)C(=O)C2CC(O)CN2C1=O (stereo unspecified) ({Picolinoyl(3-OH)}-TL[Hyp][Sar][X16]A[NMePhg]; ester 1-C; configuration not given here) | 15.8% | 3.65% | 19.1% | 3% | -10.9% | -2.35%
O=c1[nH]c2cc([N+](=O)[O-])ccc2nc1/C=C(\O)c1ccccc1 | -21.2% | -18.4% | -14.3% | -3.7% | -1.8% | 3.3%
N#Cc1ccccc1NC(=O)Nc1ccc(Cl)cc1Cl | 16.4% | -7.35% | 27% | -0.25% | 4.35% | 10.6%
CC(=O)N1CC(C)(C)c2c1cc(C)c(O)c2C | 1.85% | -47.9% | -8.4% | -7.8% | 5.15% | -1.8%

Structure (SMILES) | growth inhibition [1] | growth inhibition [2] | growth inhibition [3] | growth inhibition [4] | growth inhibition [5] | growth inhibition [6]
Nc1ccc(C(=O)O)c(O)c1.Nc1ccc(C(=O)O)c(O)c1.[Cu] | -13.4% | 2.4% | -20.3% | 3.6% | -1.95% | -5.05%
O=[S@@]1Nc2cc3ccccc3cc2S1 | 23.2% | -3.35% | 17.6% | 17.1% | -14.9% | 39.2%
O=C(NNc1ccccc1)/C(=C/c1ccc2c(c1)OCO2)NC(=O)c1ccccc1 | 15.8% | 9.5% | -29.6% | -6.2% | 1.35% | 4.55%
O=S(=O)(O)CCc1ccccc1 | 1.9% | 9.15% | -10.9% | -7.5% | -21.1% | -26.5%
C=CCC1(/C(=C\CC)CCC)C(=O)NC(=O)N=C1N (stereo unspecified) | 8.45% | -0.3% | 10% | -36.8% | -11.2% | 8.3%
CC(C)CC(=O)NC(C(=O)NC(C(=O)NC(CC(C)C)C(O)CC(=O)NC(C)C(=O)NC(CC(C)C)C(O)CC(=O)O)C(C)C)C(C)C (stereo unspecified) | 5.8% | -18.4% | -20.9% | 7.6% | 5.95% | -9.75%
COCCCNC1=C(C#N)C(=O)NC2(CCCC2)S1 | -35.6% | -35.5% | -18.5% | -2.65% | -30.8% | -17.2%
CCCCCc1nnc2n1N=C(c1ccc(Cl)cc1)CS2 | -26.6% | -13.9% | -2.5% | 4.1% | -17.6% | 3.5%
N#CCCOCCSCCC#N | 3% | 5.15% | -5.95% | -5.45% | 1% | -1.8%
COC(=O)CNc1cccc([N+](=O)[O-])c1 | -3.45% | 5.15% | -3.65% | -14.7% | -11.3% | -19.2%
N#COc1ccc(-c2ccccc2)cc1 | -38.5% | -8.35% | -12.2% | -15.2% | -9.25% | 0.8%
O=[N+]([O-])c1cc(N(c2ccccc2)c2ccccc2)cc([N+](=O)[O-])c1 | 2.05% | -12.4% | -30.4% | 9.95% | -2.8% | -22.6%
CCCCOC(=O)c1ccc(OC(=O)Nc2ccc(Cl)cc2)cc1 | 10.4% | 42.3% | 39% | -11.2% | 78.7% (active) | 30.2%
COc1ccc(C(=O)CC(Sc2ccccc2N)c2ccc(OC)cc2)cc1 (stereo unspecified) | -16.6% | -17.9% | 8.95% | -10% | 6.3% | -7.3%
CCCCCCCCCCCCCCCCN(C)C(=S)c1ccc(OC)cc1 | 25.4% | -3.4% | -1.8% | -3.15% | -1% | -8.4%
CC(=O)OC1CN(c2ccc(Br)cc2)CC(OC(C)=O)CN(c2ccc(Br)cc2)C1 (stereo unspecified) | 6.25% | 9.7% | -13.8% | -32.9% | -5.55% | -13.3%
Nc1nc(SCCc2ccccc2)nc2nc3c(c(-c4ccccc4)c12)CCCC3 | -23.3% | -10.6% | -3.2% | 2.35% | 0.05% | 5.1%
CCCCCCCCCCP(=O)(O)CCCCCCCCCC | 8.3% | -3.8% | 9.9% | -144% | 21.7% | -16.3%
CC(=Nc1cccc(C(F)(F)F)c1)c1c(O)cc(C)oc1=O | 9.25% | 14.8% | 24.9% | 11.7% | 28.2% | 35.1%
CCC(=N)C(c1ccccc1)(c1ccccc1)C(C)CN(C)C (stereo unspecified) | 23.6% | -7.3% | -2.4% | -4.75% | -9.15% | 13.7%
